# From the supplement of paper PMC11624193, “Coupling cellular drug-target engagement to downstream pharmacology with CeTEAM” (Nature Communications, 2024)
# “And” between values parts separate entries of the source, which are not always exact repeats. Equal entries are not always repeated. Structures can show the parent of a compound that is named as a salt.
# Target: PARP1 L713F-nLuc biosensor (HCT116) (UniProt P09874)
# Experiment: PARP1 L713F-nLuc/akaLuc ratio relative to DMSO control (biosensor stabilization) (fold change); higher = more PARP1 biosensor stabilization (target engagement / stabilizer), active = hit call of the paper
# Conditions: stock concentration (mM; final µM = stock mM x 1): 10; 24 h;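 active = log2 fold change beyond 2 SD from the library mean after excluding viability outliers; inactive = within 2 SD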
# PARP1 L713F-nLuc biosensor (HCT116), sequence (P09874 whole entry L713F, looked up): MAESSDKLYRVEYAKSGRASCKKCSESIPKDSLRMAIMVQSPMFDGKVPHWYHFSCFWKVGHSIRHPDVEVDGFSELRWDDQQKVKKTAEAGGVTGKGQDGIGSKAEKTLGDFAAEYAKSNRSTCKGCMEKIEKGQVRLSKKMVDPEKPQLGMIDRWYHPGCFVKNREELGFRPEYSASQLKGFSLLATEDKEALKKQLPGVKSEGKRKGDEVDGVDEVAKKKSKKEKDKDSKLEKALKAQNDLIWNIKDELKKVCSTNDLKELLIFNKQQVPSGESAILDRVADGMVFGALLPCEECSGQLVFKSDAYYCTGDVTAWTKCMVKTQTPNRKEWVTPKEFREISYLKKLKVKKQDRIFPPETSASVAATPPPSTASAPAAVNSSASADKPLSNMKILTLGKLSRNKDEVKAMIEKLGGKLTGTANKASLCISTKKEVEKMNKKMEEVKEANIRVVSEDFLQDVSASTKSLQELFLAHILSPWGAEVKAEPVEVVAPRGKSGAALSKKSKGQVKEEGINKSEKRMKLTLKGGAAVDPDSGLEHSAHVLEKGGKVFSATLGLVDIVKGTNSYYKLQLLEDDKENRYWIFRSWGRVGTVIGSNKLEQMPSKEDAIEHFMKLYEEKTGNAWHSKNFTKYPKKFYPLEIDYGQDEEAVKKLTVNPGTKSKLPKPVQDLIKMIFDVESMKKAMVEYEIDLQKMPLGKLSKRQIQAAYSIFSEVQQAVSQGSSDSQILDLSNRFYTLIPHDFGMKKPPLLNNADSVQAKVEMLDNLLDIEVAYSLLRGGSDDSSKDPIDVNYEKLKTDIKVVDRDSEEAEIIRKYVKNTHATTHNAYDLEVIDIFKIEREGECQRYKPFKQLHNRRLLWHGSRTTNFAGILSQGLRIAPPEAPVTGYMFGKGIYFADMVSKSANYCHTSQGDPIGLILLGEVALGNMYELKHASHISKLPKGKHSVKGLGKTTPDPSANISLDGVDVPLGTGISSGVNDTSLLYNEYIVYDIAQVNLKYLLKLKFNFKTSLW
row,SMILES,PARP1 L713F-nLuc/akaLuc ratio
1,COc1ccc2[nH]cc(/C=C3\C(=O)Nc4ccc(NC(=O)CCN5CCCCC5)cc43)c2c1,0.931 (inactive)
2,Cc1ccc(OCCSc2ncccn2)c(Br)c1 [ZLN024 (hydrochloride)],0.863 (inactive)
3,COc1cc2ccc(=O)oc2cc1O[C@@H]1O[C@H](CO)[C@@H](O)[C@H](O)[C@H]1O [Scopolin],1.04 (inactive)
4,CCCCNc1ncc(C(=O)NCc2ccc(-n3ccnc3)cc2)c(NC2CCC(O)CC2)n1 (configuration not stated),0.954 (inactive)
5,CN(C)C(=O)c1ccc(S(=O)(=O)c2ccc(NC(=O)[C@@](C)(O)C(F)(F)F)c(Cl)c2)cc1,1.12 (inactive)
6,CC(C)Oc1ccc(-c2nn([C@@H](C)c3oc4ccc(F)cc4c(=O)c3-c3cccc(F)c3)c3ncnc(N)c23)cc1F [umbralisib (TGR-1202)],1.01 (inactive)
7,NC(=O)[C@H](CCCN=C(N)CCl)NC(=O)c1ccccc1 [Cl-amidine (hydrochloride)],0.914 (inactive)
8,CC1=C(CC[C@@H](C)CO[C@@H]2O[C@H](CO)[C@@H](O)[C@H](O)[C@H]2O)O[C@H]2C[C@H]3[C@@H]4CC=C5C[C@@H](O[C@@H]6O[C@H](CO)[C@@H](O[C@@H]7O[C@@H](C)[C@H](O)[C@@H](O)[C@H]7O)[C@H](O)[C@H]6O[C@@H]6O[C@@H](C)[C@H](O)[C@@H](O)[C@H]6O)CC[C@]5(C)[C@H]4CC[C@]3(C)[C@@H]12 [Pseudoprotodioscin],0.989 (inactive)
9,COc1cc2c(Oc3ccc4[nH]c(C)cc4c3F)ncnc2cc1OCCCN1CCCC1 [Cediranib (AZD2171)],1.46 (inactive)
10,CC(C)N(CCCNC(=O)Nc1ccc(C(C)(C)C)cc1)C[C@H]1O[C@@H](n2cc(Br)c3c(N)ncnc32)[C@H](O)[C@@H]1O,0.82 (inactive) and 0.934 (inactive)
11,O=C1CCc2c(ccc3ccccc23)O1 [Splitomicin],0.895 (inactive)
12,O=C(Nc1cnn2ccc(N3CCC[C@@H]3c3cc(F)ccc3F)nc12)N1CC[C@H](O)C1 [Larotrectinib (LOXO-101) sulfate],0.817 (inactive)
13,CCN(CC)CCCC(C)Nc1c2ccc(Cl)cc2nc2ccc(OC)cc12 (configuration not stated) [Quinacrine Dihydrochloride Dihydrate],0.656 (inactive)
14,CNC(=O)N1N=C(c2ccc(N3CCN(C)CC3)cc2)c2cc(OC)c(OC)cc2C[C@H]1C,1.27 (inactive)
15,CCc1cncnc1N1CCN(Cc2nc3ccc(C(F)(F)F)cc3[nH]2)CC1,0.681 (inactive)
16,O=S(=O)(NCCSSCCNS(=O)(=O)c1cc(Cl)ccc1Cl)c1cc(Cl)ccc1Cl,1.18 (inactive)
17,O=C(c1cncc(Br)c1)N1CCC(N2CCCC2)CC1,1.73 (inactive)
18,Cc1cnc(Nc2ccc(OCCN3CCCC3)cc2)nc1Nc1cccc(S(=O)(=O)NC(C)(C)C)c1 [Fedratinib],0.694 (inactive)
19,O=C(NCc1ccncc1)C12CC3CC(C1)CC(c1ccc(Cl)cc1)(C3)C2,0.757 (inactive)

row,SMILES,PARP1 L713F-nLuc/akaLuc ratio
1,COc1ccc2cc3[n+](cc2c1OC)CCc1cc(O)c(O)cc1-3 [Demethyleneberberine],1.47 (inactive)
2,CCN(c1cc(-c2ccc(CN3CCOCC3)cc2)cc(C(=O)NCc2c(C)cc(C)[nH]c2=O)c1C)C1CCOCC1 [Tazemetostat (hydrobromide)],0.726 (inactive)
3,COc1ccc2c(c1O)OC(C)(C)c1c-2ccc2c1C(=O)N(c1ccc(C(=O)c3ccccc3)cc1)C2=O [Ampkinone],1.18 (inactive)
4,NC(=O)c1cccc2cn(-c3ccc([C@@H]4CCCNC4)cc3)nc12 [Niraparib (hydrochloride)],4.39 (active)
5,CCS(=O)(=O)N1CCN(c2ccc(Nc3ncc(C(N)=O)c(NC4CC4)n3)cc2)CC1 [Cerdulatinib (hydrochloride)],1.06 (inactive)
6,C=CC[C@@H]1/C=C(\C)C[C@H](C)C[C@H](OC)[C@H]2O[C@@](O)(C(=O)C(=O)N3CCCC[C@H]3C(=O)O[C@H](/C(C)=C/[C@@H]3CC[C@@H](O)[C@H](OC)C3)[C@H](C)[C@@H](O)CC1=O)[C@H](C)C[C@@H]2OC [Tacrolimus (FK506)],0.7 (inactive)
7,COc1ccccc1C(=O)Nc1cc2c(cc1N1CCCCC1)n(C)c(=O)n2C,1.25 (inactive)
8,Cc1cc(F)c(C(=O)Nc2cccc(-c3nncn3C(C)C)n2)cc1-n1cnc(C2CC2)c1 [Selonsertib (GS-4997)],0.908 (inactive)
9,CC(C)(C#N)c1cc(Cn2cncn2)cc(C(C)(C)C#N)c1 [Anastrozole],0.888 (inactive)
10,COC(=O)/C=C/c1ccccc1 [Methyl cinnamate],1.29 (inactive)
11,CC1(C)C(=O)NC2=C1C(=O)C(=O)c1ccccc12,0.888 (inactive)
12,COC(=O)c1ccc(N2CCN(C)CC2)c(NC(=O)c2cccc(OC)c2)c1,0.856 (inactive)
13,COc1cc(C)c(/C=C/C(C)=C/C=C/C(C)=C/C(=O)O)c(C)c1C [Acitretin],0.747 (inactive)
14,CC1=C(C)C(=O)C(C(C)(C)CC(=O)N(CCCCSC[C@H]2O[C@@H](n3cnc4c(N)ncnc43)[C@H](O)[C@@H]2O)Cc2cccc(-c3ccc(Cl)cc3)c2)=C(C)C1=O,0.784 (inactive)
15,COc1ccc(/C=C/C(=O)NO)c(-c2ccc(-c3ccccc3)cc2)c1,0.65 (inactive)
16,C=CC(=O)N1CCC(Oc2cc3c(Nc4ccc(Cl)c(Cl)c4F)ncnc3cc2OC)CC1 [Poziotinib (HM781-36B)],1.28 (inactive)
17,CCCc1cc(C)[nH]c(=O)c1CNC(=O)c1cc(-c2ccnc(N3CCN(C)CC3)c2)cc2c1cnn2C(C)C,2.54 (inactive)
18,CCCOc1ccn2c(C(C)=O)cc(-c3ccccc3S(C)(=O)=O)c2c1,0.733 (inactive)
